High-throughput results: PubChem, several laboratories
Ba/F3 V617F tox – reduced viability of JAK2V617F-dependent Ba/F3 cells, primary screen, JAK2V617F inhibitor project, cell-based, Ba/F3 EpoR-JAK2V617F, luminescence. inhibition, % at 5.6 µM. AID 1446, 2008. actives 1.1% (n = 220,000). ATP luminescence;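 active = inhibition above the campaign mean plus 3 SD over all tested compounds, cut at about 24% in these data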;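 also: cytokine-independent growth of Ba/F3 cells driven by EpoR plus mutant JAK2; 0% = DMSO-treated cells and 100% = JAK inhibitor I control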
KLF5 inh – KLF5 expression inhibitors, primary screen, DLD-1 cells, luminescence; DLD-1 KLF5 promoter-luciferase reporter; inhibition, % at 5 µM; actives 0.23% (n = 290,000); AID 1700, 2009;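 active = inhibition above a per-plate limit of that plate's mean compound inhibition plus 3 SD, cut at about 60% in these data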;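 also: 0% = DMSO wells and 100% = LY294002 at 200 µM; higher means less KLF5 promoter-driven luciferase light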
IEC-6 cytotox – cytotoxicity in IEC-6 intestinal epithelial cells, primary screen, cytotoxicity control for KLF5 inhibitor project, cell-based, luminescence; IEC-6 cytotoxicity, luminescence viability; inhibition, % at 5 µM; actives 0.78% (n = 290,000);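 also: 0% = plate median of test compound wells and 100% = cytotoxic reference compound wells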
BaF3 tox – parental Ba/F3 cell viability inhibition, counter-screen for JAK2V617F inhibitor project, murine pro-B, CellTiter-Glo luminescence; AID 1486, 2009; actives 1.1% (n = 220,000); CellTiter-Glo ATP luminescence; inhibition, % at 5.6 µM;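 active = inhibition above a per-campaign cutoff, the mean inhibition of all tested compounds plus 3 SD, cut at about 27% in these data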;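 also: 0% = DMSO wells and 100% = JAK Inhibitor I control wells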
APP 5UTR inh – inhibitors of APP translation via 5'UTR reporter, primary screen, APP 5'UTR luciferase, SH-SY5Y cells | SH-SY5Y APP 5'UTR-luciferase reporter, luminescence | inhibition, % at 2 µM | actives 0.82% (n = 190,000) | AID 1285, 2008;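 active = inhibition above a set limit, derived from the sample mean plus 3 SD, cut at about 45% in these data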
aSyn 5UTR inh – MLPCN primary screen, SNCA 5' untranslated region. alpha-synuclein 5'UTR reporter, inhibitor activity. inhibition, % (tested at 7.5 µM). actives 0.82% (n = 300,000). AID 1813, 2009; in the data active = inhibition above about 60%;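 also: H4 neuroglioblastoma cells stably carrying SNCA 5'UTR luciferase fusion; 0% = DMSO wells and 100% = positive control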
IEC-6 tox confirm – cytotoxic compounds in IEC-6 epithelial cells, confirmation, cytotoxicity control, cell-based, luminescence; shares compounds with IEC-6 cytotox; IEC-6 rat intestinal epithelial viability; inhibition, % at 5 µM; actives 63% (n = 1,900);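 also: 0% = vehicle and 100% = reference cytotoxic drug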
* hit, by the source's call; ? = inconclusive; / = no result given. Shown are actives, neighbours in structure and some others; about 2.2% of the full set was active somewhere. Rule as the data show it, unless noted: active = inhibition above about 22%; inactive = the rest.

SMILES	Ba/F3 V617F tox	KLF5 inh	IEC-6 cytotox	BaF3 tox	APP 5UTR inh	aSyn 5UTR inh	IEC-6 tox confirm
COC(=O)CCn1[nH]c(=O)c2ccccc2c1=O	0	-2	5	5	4	4	/
O=C(O)CCC(=O)NNc1ncnc2ccccc12	-2	-32	4	10	-16	14	/
CCOC(=O)c1ccccc1NC(=O)N[C@@H](C)C(=O)OC	-2	-13	-1	-1	15	12	/
CCOC(=O)c1cnn(-c2ccccc2)c1NC(=O)CSc1nnc(-c2cccs2)n1CC	-1	-18	24*	4	4	2	-8
CCOc1ccc(N=Cc2c(C)[nH]n(-c3nc4ccccc4[nH]3)c2=O)cc1	28*	-23	30*	34*	5	39	53*
CNc1ccc(C(=O)N2CCN(S(=O)(=O)c3ccc4c(c3)OCCCO4)CC2)cc1[N+](=O)[O-]	/	-4	-8	/	/	21	/
Cn1ccnc1CN1CCCCC1C(=O)Nc1ccc(Oc2cccnc2)cc1 (stereo unspecified)	/	15	27*	/	/	-77	3
Cc1cccc(C(=O)NNC(=O)C23CC4CC(CC(C4)C2)C3)c1O	/	-21	37*	/	/	-15	5
COC(=O)c1cc(C(=O)OCC(=O)NC2CCCC2)cc([N+](=O)[O-])c1	/	-20	-2	/	/	-4	/
CCN(CC)CCOc1ccc2c(c1)C(=NO)c1cc(OCCN(CC)CC)ccc1-2	18	4	37*	19	33	8	21
NS(=O)(=O)c1ccc(NC2=CC(=O)C(=O)c3ccccc32)cc1	/	-34	-2	/	/	51	/
Clc1ccc(-n2nnnc2-c2ccccc2)cc1	4	-3	6	3	4	/	/
O=c1[nH]c(/C=C2\C=Nc3ccccc32)c(O)n1Cc1ccccc1F	99*	-12	41*	67*	63*	32	37*
Cc1cccc(NC(=O)Cn2cc(C(=O)C3CC3)c3ccccc32)c1C	/	-12	29*	/	/	-11	16
NC(=O)c1ccc[n+](Cc2ccccc2)c1	2	-13	-4	4	-16	2	/
CCOc1ccccc1OCC(=O)N/N=C(\C)Cc1ccc(OC)cc1	72*	55	70*	73*	92*	87*	-17
COc1ccc(N(C(=O)c2csnn2)C(C(=O)NC2CCCC2)c2ccccc2)cc1 (stereo unspecified)	/	-1	2	/	/	-8	/
CCOc1ccc(C(=O)N/N=C(\c2ccccc2)c2ccccn2)cc1	86*	19	26*	80*	72*	46	68*
O=C(Nc1ccc(F)cc1F)c1csc(-c2ccccc2)n1	1	-8	-4	3	-30	-95	/
NC(=S)N/N=C/c1ccc(C(F)(F)F)cc1	66*	19	39*	35*	-1	-8	18
CCn1c(SCC(=O)Nc2ccc(NC(C)=O)cc2)nc2c1c(=O)n(C)c(=O)n2C	/	-31	5	/	/	-23	/
Cc1cccc(N2CCN(C(=O)c3cc(S(=O)(=O)N4CCCC4)cn3C)CC2)c1C	/	43	52*	/	/	35	16
Cc1ccc(CS(=O)(=O)c2ncc(Cl)c(C(=O)Nc3ccc(OC(F)F)cc3)n2)cc1	/	10	31*	/	/	?	15
COc1cc([N+](=O)[O-])ccc1NC(=O)CN1CCOCC1	1	-14	-6	4	-16	2	/
O=C(Nc1cnccc1C(F)(F)F)NC1CCCCC1	-3	-30	-7	0	/	7	/
SMILES	Ba/F3 V617F tox	KLF5 inh	IEC-6 cytotox	BaF3 tox	APP 5UTR inh	aSyn 5UTR inh	IEC-6 tox confirm
Cc1ccc(C(=O)c2cc([N+](=O)[O-])ccc2N2CCN(C)CC2)cc1	6	15	44*	26	63*	?	38*
COc1ccc(C(=O)c2ccc(OC)c(N)c2)cc1N	81*	38	76*	81*	91*	46	61*
CN(Cc1ccccc1)C1=CC(=[N+]2CCCCC2)CC(C)(C)C1	98*	20	34*	79*	/	-20	19
N#CCCN1CCN(C(=O)c2c(N)no[n+]2[O-])CC1	-2	-16	-3	7	13	-1	/
CCCCc1ccc(NC(=O)Nc2cnccn2)cc1	/	-24	45*	/	/	-98	23*
Clc1cc(/C=N\NC2=NCCN2)cc(Cl)n1	/	/	/	/	/	-26	/
COCCOC(=O)c1[nH]c2c(c1C)C(=O)CC(c1ccccc1)C2 (stereo unspecified)	74*	45	84*	75*	92*	78*	56*
COCCCNC(=S)NNC(=S)NCCCOC	7	-17	22*	-5	/	16	6
O=S(=O)(Cc1ccccc1)N1CCN(Cc2ccc(F)cc2Cl)CC1	/	-17	6	/	/	-33	/
O=C(Nc1ccc(N2CCOCC2)cc1)Nc1ccc2nc(-c3ccco3)c(-c3ccco3)nc2c1	21	-21	23*	14	-12	112*	37*
O=C(NNC(=O)c1cccnc1SCc1cccc([N+](=O)[O-])c1)c1ccc(F)cc1	0	8	-11	7	20	-1	/
NCC(=O)Nc1ccc(Cl)cc1C(=O)c1ccc[nH]1	58*	-27	31*	37*	/	-23	9
O=C(Nn1cc(C(=O)Nc2ccccc2F)c2ccccc2c1=O)c1cnccn1	6	27	52*	2	13	19	12
CCC(C(=O)NC1CC(C)(C)NC(C)(C)C1)c1ccccc1 (stereo unspecified)	/	-35	-2	/	/	6	/
COc1ccccc1CNS(=O)(=O)c1ccc(-c2cc(C)no2)cc1	/	53	79*	/	/	80*	53*
Cc1ccccc1C(=O)Nc1ccnn1C1CCN(C(=O)C2CCOC2)CC1 (stereo unspecified)	/	-35	-10	/	/	6	/
Cc1ccc2c(c1)c1ccc3c(c1n2C)C(=O)C=CC3=O	1	-10	4	1	/	/	/
CC(C)n1cc(/C=N/Nc2ccc(C(=O)O)cc2)c2ccccc21	/	45	35*	/	/	-79	55*
COc1cccc(-c2cc3nc(-c4ccccc4)cc(=O)n3[nH]2)c1	/	22	78*	/	/	-167	53*
Cc1cc(OCC(O)CNC(C)c2ccccc2)ccc1C(C)C (stereo unspecified)	/	-12	1	/	/	0	/
COc1cccc(C(C(=O)NCC2CCCO2)N(C(=O)Cn2nnc3ccccc32)c2ccccc2C(C)=O)c1OC (stereo unspecified)	/	24	-2	/	/	-11	/
COc1ccc(S(=O)(=O)N(CC(=O)NN=C2CCN(C)CC2)c2cc(Cl)ccc2OC)cc1OC	/	-8	-4	/	/	10	/
O=C(CCl)N1CCCC1c1ccc2c(c1)OCCO2 (stereo unspecified)	/	20	78*	/	/	-152	24*
Cc1nn2c(NCCN(C)C)c3c(nc2c1-c1ccccc1)CCCC3	7	-3	25*	4	/	/	1
CS(=O)(=O)N(CC(=O)N1CCc2ccccc2C1)c1ccc(Cl)cc1F	/	1	-2	/	/	-1	/
